Screening data: PubChem, National Center for Advancing Translational Sciences (NCATS)
Most compounds without a hit are left out; they make up all but 3.4% or so of the library.
Tau fibril ThT: tau fibrillization inhibition (ThT binding). P10636. recombinant tau K18 P301L, heparin-induced fibrillization, ThT fluorescence. Potency, µM (top dose mostly 57.4 µM), for the others: at the highest dose activity, negative = inhibition, actives largely listed as inhibitors. hit rate 2.1% among 270,000; also: nearly all actives have a fitted effect of over 55% in size
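Heparin-induced (20 uM) aggregation of recombinant human K18 P301L tau, 15 uM unlabeled with 0.24 uM labeled, pH 7 acetate buffer, 6 hr at 37 C with compound. Fibrils quantified by 30 uM ThT fluorescence after 1 hr ambient incubation.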
RGS12 GoLoco inh: inhibitors of human Gai1-RGS12 GoLoco interaction (red fluorophore) | Gai1:RGS12 GoLoco peptide FP, rhodamine, 10 min | Potency, µM (top dose mostly 61.6 µM), for the others: top-dose activity, negative = inhibition, most hits filed as inhibitors | hit rate 0.44% among 230,000 | AID 880; active = well fitted inhibition curve with a large enough effect, not every such curve was filed as active; inactive = no such curve, though single readings can be large or run the other way; also: nearly all actives have a fitted effect of over 30% in size
Target sequence (P63096 whole entry, looked up): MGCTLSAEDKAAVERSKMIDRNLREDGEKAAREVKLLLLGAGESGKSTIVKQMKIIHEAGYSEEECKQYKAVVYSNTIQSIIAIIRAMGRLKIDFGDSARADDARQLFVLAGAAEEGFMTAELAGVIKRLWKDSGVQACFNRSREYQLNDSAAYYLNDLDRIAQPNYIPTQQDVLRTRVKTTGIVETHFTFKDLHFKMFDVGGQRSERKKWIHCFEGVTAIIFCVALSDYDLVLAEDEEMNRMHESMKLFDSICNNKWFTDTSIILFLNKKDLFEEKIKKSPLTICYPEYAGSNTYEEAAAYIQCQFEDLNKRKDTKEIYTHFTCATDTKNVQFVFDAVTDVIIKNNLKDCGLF
JMJD2E inh: inhibitors of human JMJD2E histone demethylase. JMJD2E catalytic domain, FDH-coupled NADH fluorescence (FDH is formaldehyde dehydrogenase). Potency, µM (titrated, usually from 57.1 µM), for the others: at the highest dose activity change, negative = inhibition, usual class: inhibitors. B2RXH2. hit rate 1.6% among 230,000. AID 2147; active = well fitted inhibition curve with a large enough effect, not every such curve was filed as active; inconclusive = small, poorly fitted or top-dose-only effect, or another doubt; inactive = no such curve, though single readings can be large or run the other way;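 also: 0% = wells with enzyme and -100% = buffer wells without enzyme; nearly all actives have a fitted effect of over 50% in size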
Target sequence (B2RXH2 1-337 limits assumed): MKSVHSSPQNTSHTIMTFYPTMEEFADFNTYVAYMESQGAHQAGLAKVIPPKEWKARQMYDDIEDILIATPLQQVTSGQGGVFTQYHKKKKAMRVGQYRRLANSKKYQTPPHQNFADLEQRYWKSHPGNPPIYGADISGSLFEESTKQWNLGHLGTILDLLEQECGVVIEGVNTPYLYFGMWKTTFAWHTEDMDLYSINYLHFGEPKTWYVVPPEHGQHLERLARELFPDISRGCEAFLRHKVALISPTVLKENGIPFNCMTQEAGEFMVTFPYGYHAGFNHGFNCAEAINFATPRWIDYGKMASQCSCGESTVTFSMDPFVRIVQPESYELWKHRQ
Tau FP inhib: blocks human tau fibril formation measured by polarization | P10636 | K18 P301L tau heparin fibrillization, Alexa594 FP, 6 h | Potency, µM (series often up to 57.7 µM), inactives show at the top dose activity, negative = inhibition, usual class: inhibitors | hit rate 0.39% among 280,000 | AID 1468; also: nearly all actives have a fitted effect of over 55% in size
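Compound effects on tau fibrillization are measured by Alexa 594 fluorescence polarization (ex 555, em 632 nm). K18 P301L tau is used at 15 uM with 0.24 uM labeled tracer, and 20 uM heparin induces aggregation over 6 hr at 37 C.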
Tau fluor cs: counter-screen for tau fibril formation inhibitors; tau K18 P301L (four-repeat tau fragment) Alexa594 fluorescence, heparin fibrillization; Potency, µM (titrated, usually from 57.7 µM), inactives show at the highest dose activity change, negative = decrease; hit rate 0.93% among 280,000; also: nearly all actives have a fitted effect of over 55% in size
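Human K18 P301L tau (15 uM unlabeled plus 0.24 uM Alexa 594-labeled, final) in 100 mM sodium acetate pH 7 was mixed with compound and 20 uM heparin and incubated 6 hr at 37 C.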
* hit, by the source's call; ? = inconclusive; / = no result given; [ ] = dose if it differs, or a comment. Unless noted, calls follow the shape of the dose curve; as a rule, active = well fitted curve in the direction sought with a large enough effect; inconclusive = small, poorly fitted or top-dose-only effect, or another doubt; inactive = no such curve, though single readings can be large; an effect the other way counts as inactive or inconclusive. Unless noted, % is scaled to controls: 0 for no effect and ±100 for the full control effect; potency is read from the fitted curve at half-maximal effect.

SMILES	Tau fibril ThT	RGS12 GoLoco inh	JMJD2E inh	Tau FP inhib	Tau fluor cs
COc1ccc(CNC(=O)Cn2ccc3cc(S(=O)(=O)N4CCCCC4)ccc32)cc1OC	6.7%	/	/	10.0%	-17.5%
O=c1cc(-c2ccccc2O)oc2cc(O)cc(O)c12	?	8.9%	-20.6%	1.2%	?
C/C(=N\NC(=O)CSCc1ccccc1Cl)c1cc(O)ccc1O	?	2.2%	4.47µM*	?	?
CCOC(=O)c1cccc(NC(=O)NCc2ccc3c(c2)CCN3C(=O)CC)c1	?	/	/	?	17.8µM*[quencher]
Cc1onc(-c2ccccc2)c1C(=O)NC(=S)NNC(=O)c1ccco1	-13.9%	5.4%	-22.9%	2.6%	-15.3%
CC(C)C(=O)c1ccc(O)c(O)c1	-5.2%	2.6%	25.1µM*	-4.3%	-8.5%
O=c1c(/C=C(\O)c2ccc(F)cc2)nc2ccccc2n1-c1ccccc1	?	74.9%	28.2µM*	-10.0%	-21.8%
Cc1ccc(C(=O)Nc2ccc(C(=O)/C=C/c3cccs3)cc2)cc1	?	1.8%	1.1%	-9.2%	-9.7%
COC(=O)CN1C(=O)S/C(=C/c2ccc(N3CCCCC3)o2)C1=O	25.1µM*	203.0%	?	?	-24.1%
Cc1nc(NC(=O)c2ccco2)sc1-c1csc(Nc2ccc(Cl)cc2Cl)n1	?	15.4%	?	11.0%	?
COc1cccc(O)c1O	14.1µM*	-17.5%	7.94µM*	25.1µM*	11.2µM*[quencher]
Cc1ccc2[nH]c3c(c2c1)CN(C(=O)CN1CCN(C(=O)c2ccco2)CC1)CC3	-10.1%	-50.7%	-2.7%	4.9%	-6.2%
CCn1c(O)c(N=Nc2ccc(Cl)c(C(=O)O)c2)c2ccccc21	4.47µM*	4.1%	-15.4%	7.2%	-8.5%
O=C(O)c1ccc(N/N=C/c2cn(Cc3ccccc3F)c3ccccc23)cc1	14.1µM*	4.9%	?	-0.3%	?
CCCCOC(=O)c1ccc(NC(=O)Nc2ccc(OC)c(OC)c2)cc1	?	5.2%	4.1%	-8.7%	6.31µM*[quencher]
CCOC(=O)c1nnc2c(-c3ccc(Cl)cc3)c(C)nn2c1N	-6.4%	/	/	-4.2%	-7.4%
CCCC(=O)NC(NC(=S)Nc1ccc(S(N)(=O)=O)cc1)C(Cl)(Cl)Cl (stereo not drawn)	0.6%	4.6%	0.6%	-4.9%	-5.4%
Cc1cccc(NC2=C/C(=N/S(=O)(=O)c3cccs3)c3ccccc3C2=O)c1	15.3%	19.2%	3.3%	4.5%	-3.5%
CCCOCc1cc(CN2CCN(c3cccc(Cl)c3)CC2)c(O)c2ncccc12	?	/	/	?	-18.9%
COc1ccc(C(=O)CSC2=C(C#N)C3(CCCCC3)C(C#N)=C(N)N2)cc1	-12.1%	/	-4.3%	8.3%	?
Cc1nn(C)c(Sc2ccccc2N)c1[N+](=O)[O-]	31.6µM*	7.1%	?	?	-17.9%
COc1ccccc1CNC(=O)c1cnc2sc(N3CCCCCC3)nn2c1=O	-6.5%	/	/	2.6%	-8.9%
Cc1ccc2[nH]c3c(c2c1)CN(C(=O)CN1CCN(c2cccc(C)c2C)CC1)CC3	?	5.7%	22.4µM*	-2.2%	?
O=C(CCCN1C(=O)/C(=C/c2ccco2)SC1=S)Nc1cccc(C(=O)O)c1	15.8µM*	15.0%	?	-13.6%	-18.0%
COc1ccc(C(=O)Nc2nc3ccc(S(=O)(=O)N4CCCC4)cc3s2)cc1	-5.6%	/	/	-2.6%	-7.9%
SMILES	Tau fibril ThT	RGS12 GoLoco inh	JMJD2E inh	Tau FP inhib	Tau fluor cs
CCOc1ccc2c(c1)NC(c1cccs1)=NC(c1ccc(F)cc1)=N2	?	/	/	0.6%	-30.0%
Cc1nnc(N/N=C/c2cccc(OCc3ccc(Cl)c(Cl)c3)c2)n1N	12.6µM*	-7.0%	?	-12.9%	25.1µM*[quencher]
C[N+]1(CC2COC3(CCCCC3)O2)CCCC1 (stereo not drawn)	-1.7%	10µM*	-25.4%	-10.5%	1.4%
CC1CCC(NC(=O)c2ccc3c(c2)N(Cc2ccccc2F)C(=O)c2ccccc2S3)CC1 (stereo not drawn)	-10.8%	/	/	-10.8%	-4.7%
O=c1c2c3c(sc2ncn1/N=C/c1ccco1)CCCC3	-12.4%	12.3%	-0.6%	-0.6%	-2.6%
CC(C)COc1ccc(C(=O)N2CCCCC2CCN2CCOCC2)cc1 (stereo not drawn)	2.4%	/	/	1.0%	5.0%
Oc1c(CN2CCc3ccccc3C2)cc(Cl)c2cccnc12	?	-8.6%	22.4µM*	-3.1%	-29.0%
Cc1ccc(NC(=O)CSc2cn(CC(=O)N3CCOCC3)c3ccccc23)cc1Cl	-17.7%	/	/	2.3%	?
O=C(O)c1ccc(N/N=C/c2ccc3nccnc3c2)cc1	3.55µM*	11.5%	-4.4%	-4.1%	-19.5%
Cn1cc(-c2cc3n(n2)CCC(=O)N3CCCC(=O)Nc2ccc(F)cc2F)c2ccccc21	?	/	/	-5.9%	-30.0%
COc1ccc(-c2ccc3c(N)c(C(=O)NC(C)C)sc3n2)cc1OC	10µM*	5.2%	?	?	17.8µM*[quencher]
O=C(Nc1cccc(-c2csc(Nc3ccc(Cl)cc3)n2)c1)c1cc([N+](=O)[O-])cc(C(F)(F)F)c1	?	4.8%	1.9%	4.6%	7.08µM*[quencher]
COC(=O)c1c(-c2ccc(C(C)(C)C)cc2)csc1NC(=O)C1C2CCC(O2)C1C(=O)O (stereo not drawn)	?	8.8%	15.8µM*	-13.0%	-4.8%
CCOC(=O)/C(C(=O)Nc1ccccc1Cl)=C1/NC(C)(C)Cc2ccccc21	-12.1%	2.1%	-13.9%	-8.4%	-10.3%
Cc1ccc(CNc2ccc(-c3nc(-c4ccncc4)no3)cc2[N+](=O)[O-])cc1	-12.0%	/	/	6.8%	-21.7%
COc1ccc2cc3c(N)c(C(=O)NCc4ccco4)sc3nc2c1	2.82µM*	6.2%	?	9.8%	?
CCCCCCn1c(O)c(/C=C2\C=NN=C2c2ccccc2)sc1=S	4.3%	-1.6%	0.5%	8.4%	0.2%
Cc1ccccc1N1C(=O)C(Cl)=C(N2CCN(c3ccccc3)CC2)C1=O	15.8µM*	-11.6%	-17.6%	?	?
Cc1ccc(CNC(=O)Cn2ccn(-c3cccc(Cl)c3)c(=O)c2=O)cc1	-2.6%	/	/	2.9%	2.6%
Nc1ccc2oc(-c3ccc4nc[nH]c4c3)nc2c1	14.1µM*	5.1%	?	3.9%	?
Cc1cc(O)c(C(C)C)cc1N=Cc1cc([N+](=O)[O-])ccc1O	3.55µM*	8.0%	14.1%	7.08µM*	?
O=C1NCC(O)=C1C=Nc1ccccc1O	-7.0%	4.2%	17.8µM*	-4.8%	-1.0%
CCOc1ccc2[nH]c3c(NCCc4ccc(OC)c(OC)c4)ncnc3c2c1	/	7.9%	?	?	22.4µM*[quencher]
CC(=O)C1=C(c2ccccc2)NC(=S)NC1c1ccc(O)c(O)c1 (stereo not drawn)	-17.6%	-0.1%	22.4µM*	0.5%	-18.4%
